Results from publication PMC4336329 (PLoS ONE, 2015).
The whole screen tested about 310,000 compounds, of which about 2,200 (0.71%) showed an effect of 50% or more. The effect is printed as a negative number. What follows is part of a selection rich in strong results, with near analogues and random picks from the rest.

What follows are compounds tested against human ether-à-go-go-related gene (hERG) potassium channel (human, UniProt Q12809) (assay: primary screen, population patch clamp on CHO cells stably expressing hERG; higher = less effect of the substance).
Procedure: Briefly, Chinese hamster ovary (CHO) cells stably expressing the hERG channel were dislodged from tissue culture flasks and dispensed into PPC plates. […] During the recording, background leak currents were estimated by a 100 ms step to -80 mV from an initial holding potential of -70 mV and subtracted from the subsequent current measurement. The campaign was conducted in two phases using slight differences in recording protocol. In the first phase, the initial voltage pulse used a 100 ms step to -30 mV from a holding potential of -70 mV, a 2 s conditioning step to +25 mV, and a 2 s test step to -30 mV. During the second phase of the screen, the potential during the conditioning step was raised to +45 mV. In both phases of the campaign, a secondary voltage pulse was applied using the same parameters as the second phase initial pulse. The initial and secondary pulses were applied in the absence of compound, and upon application of 1 μM and 10 μM test concentrations. Small molecule effects on hERG current density were quantified by […].

Sequence of human ether-à-go-go-related gene (hERG) potassium channel (Q12809 whole entry, looked up): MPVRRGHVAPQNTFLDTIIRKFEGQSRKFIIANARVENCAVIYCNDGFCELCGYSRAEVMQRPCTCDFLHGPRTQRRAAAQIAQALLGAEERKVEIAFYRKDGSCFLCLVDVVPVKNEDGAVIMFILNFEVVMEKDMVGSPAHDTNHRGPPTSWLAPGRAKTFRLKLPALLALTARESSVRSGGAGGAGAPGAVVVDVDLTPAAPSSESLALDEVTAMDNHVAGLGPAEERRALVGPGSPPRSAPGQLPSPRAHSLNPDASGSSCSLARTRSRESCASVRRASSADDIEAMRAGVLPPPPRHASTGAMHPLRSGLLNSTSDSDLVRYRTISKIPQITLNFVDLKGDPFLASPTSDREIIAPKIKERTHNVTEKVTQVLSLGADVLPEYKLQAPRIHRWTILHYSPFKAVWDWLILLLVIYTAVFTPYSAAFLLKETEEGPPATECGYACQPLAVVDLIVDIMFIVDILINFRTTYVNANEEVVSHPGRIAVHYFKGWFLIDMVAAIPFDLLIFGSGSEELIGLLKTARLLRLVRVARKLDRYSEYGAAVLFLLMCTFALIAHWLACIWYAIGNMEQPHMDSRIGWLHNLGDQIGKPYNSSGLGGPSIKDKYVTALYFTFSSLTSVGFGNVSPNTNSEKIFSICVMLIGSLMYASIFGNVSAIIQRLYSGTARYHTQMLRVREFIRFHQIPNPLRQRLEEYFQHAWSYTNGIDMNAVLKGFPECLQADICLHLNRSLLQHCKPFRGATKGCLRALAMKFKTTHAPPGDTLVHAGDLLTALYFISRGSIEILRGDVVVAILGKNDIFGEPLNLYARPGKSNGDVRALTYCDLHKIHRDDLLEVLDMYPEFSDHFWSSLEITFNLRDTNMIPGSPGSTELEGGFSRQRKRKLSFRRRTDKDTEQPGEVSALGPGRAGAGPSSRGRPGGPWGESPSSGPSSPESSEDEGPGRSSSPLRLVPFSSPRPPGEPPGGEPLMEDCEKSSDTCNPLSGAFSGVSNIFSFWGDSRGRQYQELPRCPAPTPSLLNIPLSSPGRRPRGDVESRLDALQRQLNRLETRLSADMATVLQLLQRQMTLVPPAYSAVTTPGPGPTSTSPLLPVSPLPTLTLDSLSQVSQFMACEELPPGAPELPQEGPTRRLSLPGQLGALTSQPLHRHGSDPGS

SMILES | hERG current change (%, negative = inhibition) at 1uM [%]
CCn1c(-c2cc(-c3ccc(C)c(C)c3)nc3ccccc23)n[nH]c1=S | 16.2
CCOC(=O)c1c(NC(=S)Nc2ccccc2)sc2c1CCCCC2 | 12.8
Cc1occc1C(=O)N/N=C/c1ccc(N(C)C)cc1 | 15.7
COc1ccc(C(=O)N2CCN(Cc3ccccc3[N+](=O)[O-])CC2)cc1.O=C(O)C(=O)O | -20.9
CCOc1ccc(N(CC(=O)NCc2ccccc2)S(=O)(=O)c2ccc(C)cc2)cc1 | 6.54
CN1CC(C(=O)c2ccc(Cl)cc2)C(c2ccccc2)C1 (stereo not drawn) | 6.78
Cc1nc2cc(NC(=O)NCc3ccccc3)ccc2o1 | 16.2
O=C(Nc1ccnn1C1CCN(CC2CC=CCC2)CC1)c1ccccc1Cl (stereo not drawn) | -37.8
Cl.OCCN1CCN(CCOc2ccccc2-c2ccccc2)CC1 | 6.46
CCOC(=O)C(C)n1cnc2c(nnn2Cc2ccc(C)cc2)c1=O (stereo not drawn) | 11.6
CCC(=O)N1CCN(c2ccnc3cc(Cl)ccc23)CC1 | -25.7
CCN1/C(=C/C=C/c2sc3ccccc3[n+]2CC)Sc2ccccc21.[I-] | -36.8
Cc1ccccc1NC(=O)CN1CCN(Cc2ccccc2)CC1 | 1.75
O=C(Cn1cnc2c(NC(=O)OCc3ccccc3)ncnc21)NCc1ccccn1 | 0.393
C=Cc1ccc(COC(=O)c2cn(CC)c3nc(C)ccc3c2=O)cc1 | -21
COC(=O)c1cc(S(=O)(=O)NCC2CCN(Cc3ccc(C)cc3)CC2)c[nH]1 | -63
Cc1nc2ccccc2c2oc(C(=O)N3CCN(C(=O)c4ccco4)CC3)cc12 | -23.2
CCN1CCN(C(=O)/C=C/c2ccc(F)cc2)CC1 | -13.1
C=CCNC(=O)c1ccccc1NC(=O)C1CCN(S(=O)(=O)c2ccc(SC)cc2)CC1 | -56.8
CCOC(=O)c1sc(-c2ccccc2)nc1C | 9.24
CCOC(=O)C1(Cc2cccc(OC)c2)CCCN(Cc2nccn2CC)C1 (stereo not drawn) | -13.5
CC1CCN(C(CNS(=O)(=O)c2ccccc2)c2ccccc2)CC1 (stereo not drawn) | 3.61
c1ccc2c(NCCCN3CCOCC3)c3ccccc3nc2c1 | -54.2

SMILES | hERG current change (%, negative = inhibition) at 1uM [%]
CCOc1ccc(C(C)NC(=O)Cc2ccccc2)cc1OCC (stereo not drawn) | 10.8
COc1cc(OC)cc(C(=O)NCCCN2CCN(CCCNC(=O)c3cc(OC)cc(OC)c3)CC2)c1 | -18.8
CC12CCC(C(=Nc3ccc(N=C4C(=O)C5(C)CCC4C5(C)C)cc3)C1=O)C2(C)C | 8.42
Br.CC(C)(C)C(=O)CN1C2=NCCCN2c2ccccc21 | -46.9
Cc1ccc(Cn2ncc3c(NCCN(C)C)ncnc32)cc1 | 1.2
COc1ccc(CCNC(=O)CC(c2ccccc2)c2cccc(C)c2O)cc1OC (stereo not drawn) | 6
CCOC(=O)c1c(NC(=S)Nc2ccc(OCC)cc2)sc2c1CCN(C)C2 | -11
CC(C)Oc1ccc(N2CC(C(=O)Nc3ccc4c(c3)OCO4)CC2=O)cc1 (stereo not drawn) | 5.88
Cc1cc(S(=O)(=O)N2CCN(c3c(C)cccc3C)CC2)ccc1F | -0.574
CCCn1c2ccccc2c2cnn(CC(=O)NCCOC)c(=O)c21 | 6.19
O=C(OCCNC(=O)c1ccc2ccccc2n1)c1ccc(F)cc1 | 4.77
O=C(CSc1ccc2nnc(-c3ccccn3)n2n1)N1CCOCC1 | 6.32
CC(=O)c1ccc(N2CCN(C(=O)c3nn(Cc4ccccc4)c(=O)c4ccccc34)CC2)cc1 | -72.9
Cc1cccn2c(=O)c3cc(C#N)c(=O)n(CCCN4CCOCC4)c3nc12 | -21.2
CCN(C(=O)CSc1nc2ccccc2c(=O)n1-c1ccc(C)cc1)C1CCS(=O)(=O)C1 (stereo not drawn) | 1.16
C[n+]1c2n(c3ccccc31)N=C(c1ccc(Cl)cc1)CS2.[Br-] | -51.9
CC1CCCC(NC(=O)CCCn2c(=S)[nH]c3ccccc3c2=O)C1C (stereo not drawn) | 5.25
CC1(C)NC(=O)N(CC(=O)N2CCN(c3ccc([N+](=O)[O-])cc3)CC2)C1=O | -29.1
O=C(c1cc([N+](=O)[O-])ccc1Cl)N1CCN(c2ccccc2)CC1 | 4.13
CCCCn1c(N)c(N(CCOC)C(=O)CN2CC=C(c3ccccc3)CC2)c(=O)[nH]c1=O | 10.3
CCCCCCCC(=O)Nc1ccc(C(=O)N/N=C/c2cccc([N+](=O)[O-])c2)cc1 | 12.6
O=C(CCN1C(=O)/C(=C/c2ccc(F)cc2)SC1=S)NNC(=O)c1cccnc1 | 1.06
O=C1C=C(c2ccc3ncccc3c2)C[C@@H](c2ccc3c(c2)OCO3)C1 | 9.3

SMILES | hERG current change (%, negative = inhibition) at 1uM [%]
COc1ccc(CCNC(=O)/C=C/c2ccc3ccccc3n2)cc1OC | 10.9
Cc1ccc2nc(C)cc(N/N=C/c3ccc(F)cc3)c2c1 | 0.285
CSc1ccc(/C=N/NC(=O)CN2CCN(Cc3ccc(C)cc3)CC2)cc1 | 2.67
Cc1ccc(C(=O)COC(=O)CCC(=O)Nc2ccccc2Cl)cc1[N+](=O)[O-] | 8.32
O=C(COc1ccc(Br)cc1CNC1CCCCC1)NCCc1ccccc1 | -59
NC(=O)c1ccccc1NC(=O)c1cc(S(=O)(=O)N2CCCCC2)ccc1N1CCOCC1 | -60.5
CCN(CC(=O)NCc1ccc(Cl)cc1)C(=O)Cc1ccc(OC)cc1 | -66.9
O=C(NCC1CCCO1)c1ccc(S(=O)(=O)Nc2ccccc2F)cc1 (stereo not drawn) | 7.53
N=c1c(S(=O)(=O)c2ccccc2)cc2c(=O)n3ccccc3nc2n1Cc1ccco1 | 18.6
Cc1sc2ncn(CC(=O)N3CCC(C(N)=O)CC3)c(=O)c2c1S(=O)(=O)N1CCOCC1 | 10.1
Cc1cc(=O)[nH]c(N/N=C/c2cccc([N+](=O)[O-])c2)n1 | 9.49
CS(=O)(=O)N(Cc1cccc(CN(C(C(=O)O)c2ccccc2)S(C)(=O)=O)c1)C(C(=O)O)c1ccccc1 (stereo not drawn) | 16.9
O=C(NC(=S)Nc1ccccc1Br)c1ccc2c(c1)OCO2 | -67.9
O=C(C1CCN(CC2CC=CCC2)CC1)N(CCc1ccccc1)Cc1ccccc1 (stereo not drawn) | -47
CN/C=C(/Cl)P(=O)(OC(C)C)OC(C)C | 11
CCOC(=O)C(C)(C)Sc1nc2c(cnn2-c2ccc(Cl)cc2)c(=O)[nH]1 | 4.97
COc1ccc(C(=O)N2CCN(c3cccc(Cl)c3)CC2)cc1S(=O)(=O)NC1CC1 | -79.6
CCN(CC1CCCN(CCc2cccc(F)c2)C1)C(=O)c1cc2ccccc2o1 (stereo not drawn) | -64.7
O=C(NCc1ccccc1)c1cnsn1 | 7.4
CNCc1cc2ccc(C)cc2[nH]c1=O | -6.99
CSc1ccc(CN2CCN(C(=O)c3ccc([N+](=O)[O-])cc3)CC2)cc1.O=C(O)C(=O)O | -78.1
CCC(=O)c1ccc(OCC(O)CNCc2ccc(F)cc2)cc1 (stereo not drawn) | -12.8
Cc1nn(C/C(C#N)=N\O)c(C)[n+]1N.[Cl-] | 11.8

SMILES | hERG current change (%, negative = inhibition) at 1uM [%]
COc1ccc(C(=O)Nc2nnc(-c3cccs3)s2)cc1 | 18.6
CCOc1ccc(C(=O)N2CCN(c3ccccc3)CC2)cc1 | -0.559
CCCCC(=O)Nc1c(-c2ccc(OC)c(OC)c2)c(=O)c2ccccc2n1C | 10.7
CC(=O)Nc1ccc(C(=O)Nc2nc(-c3cc(C)n(Cc4ccccc4)c3C)cs2)cc1 | 11.3
Cc1ccc(Nc2nc(N)nc(CN3CCN(Cc4ccc5c(c4)OCO5)CC3)n2)cc1Cl | -34.6
COCCNc1nc(CSc2ccccc2)nc2sc(C)c(C)c12 | 11.8
Cc1cc(C)cc(NC(=O)C(c2ccccc2)N2CCCC2)c1 (stereo not drawn) | 12.6
CCOC(=O)N1CCC(N2CCCC(C(=O)c3ccccc3OC)C2)CC1 (stereo not drawn) | -59.3
CCCCCCNC(=O)c1cc(-c2ccco2)nc2ccccc12 | 7.12
O=C(CN1CCN(c2ccc(Cl)cc2)CC1)Nc1ccc(F)c(F)c1 | -1.8
CC(Oc1ccc(Cl)cc1Cl)C(=O)OCC(=O)c1c(N)n(C)c(=O)n(C)c1=O (stereo not drawn) | -57.5
OCCC1CN(Cc2cccc3nccnc23)CCN1Cc1ccc(F)c(F)c1 (stereo not drawn) | -11.8
Cn1c(SCCCC(=O)c2ccc(F)cc2)nnc1-c1ccncc1 | -38.5
O=C(Nc1ccc2c(c1)OCCO2)C1CCN(C(=O)c2ccc(Cl)cc2)CC1 | 3.04
COc1ccc(-c2[nH]c(-c3ccc(C)cc3)nc2SCC(=O)Nc2nccs2)cc1 | 21.6
Cc1oc(-c2ccoc2)nc1CN(CC1CCC(=O)N1)C(C)C (stereo not drawn) | 11.6
O=[N+]([O-])c1ccc(N2CCN(S(=O)(=O)c3ccccc3)CC2)c2cccnc12 | -75.6
CC(O)[C@H]1CNCCN1CCc1cccc2ccccc12 (stereo partly drawn) | 5.81
O=C(CSc1nnc(-c2ccco2)o1)N1c2ccccc2CCc2ccccc21 | 9.21
CCc1ccc(CN2CCC(n3nccc3NC(=O)c3ccccc3C)CC2)cc1 | -85.1
COc1ccc(OCCN2CCN(C(=O)c3ccc(OC)cc3)CC2)cc1 | -90.6
